Data published in PubChem BioAssay.
A number with no mark means an inactive call. For some of these results: Entries with a potency or affinity are not part of this list. Activity calls are given as the source filed them. Unless noted, how the calls were made is not given here.

Assays:
[1] = antimalarial activity against Dd2 strain (AID 2302;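 active means growth inhibition above 50% at the single 2 µM test dose, taken to imply half-maximal potency below 2 µM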;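 further: 0% = DMSO untreated growth and 100% = chloroquine plus artemisinin killed control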); settings: P. falciparum Dd2 in RBCs, LDH growth readout, 72 h; at 2 µM; hits give high values
[2] = human hepatoma cell viability loss – ATP luminescence, cytotoxicity control for P. falciparum antimalarial project, primary screen (AID 2303;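 active means inhibition above 50%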;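 further: 0% = DMSO wells and 100% = digitonin-killed cells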); settings: HepG2 viability, 24-48 h, at 10 µM, hits give high values
[3] = target: L-lactate dehydrogenase (Plasmodium falciparum (isolate CDC / Honduras)) (UniProt Q27743); assay: PfLDH activity inhibition – cell lysate, 3D7 strain, counter-screen for P. falciparum growth inhibition project (AID 2304);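 further: 0% = vehicle and 100% = reference inhibitor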; settings: P. falciparum 3D7 crude extract, LDH APAD/NBT absorbance; at 2 µM; hits give high values
Sequence of L-lactate dehydrogenase (Plasmodium falciparum (isolate CDC / Honduras)) (Q27743 whole entry, looked up): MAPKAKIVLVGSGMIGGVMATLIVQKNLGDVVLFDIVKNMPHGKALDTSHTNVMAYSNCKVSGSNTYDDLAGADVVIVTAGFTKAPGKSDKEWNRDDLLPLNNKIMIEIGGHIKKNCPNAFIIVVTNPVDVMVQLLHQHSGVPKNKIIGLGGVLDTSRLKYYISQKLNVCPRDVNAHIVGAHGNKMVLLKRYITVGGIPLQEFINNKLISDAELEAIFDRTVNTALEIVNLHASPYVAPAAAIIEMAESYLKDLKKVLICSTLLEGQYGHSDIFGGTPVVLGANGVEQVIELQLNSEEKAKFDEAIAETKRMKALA

[4] = inhibition of 3D7 malaria parasite growth – strain 3D7 (AID 2306);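 further: 0% = DMSO wells and 100% = chloroquine plus artemisinin control wells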; settings: P. falciparum 3D7 erythrocytic growth, LDH absorbance, 72 h; at 2 µM; hits give high values
[5] = target: Calcium-dependent protein kinase 1 (Plasmodium falciparum (isolate 3D7)) (UniProt P62344); assay: PfCDPK1 kinase inhibitors, biochemical, TCAMS library (AID 1159585; cut-off not given, nearly all actives have IC50 up to about 0.98 µM;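 further: inhibitors leave more ATP so luminescence rises with inhibition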); settings: recombinant PfCDPK1, Kinase-Glo ATP depletion luminescence
Sequence of Calcium-dependent protein kinase 1 (Plasmodium falciparum (isolate 3D7)) (P62344 whole entry, looked up): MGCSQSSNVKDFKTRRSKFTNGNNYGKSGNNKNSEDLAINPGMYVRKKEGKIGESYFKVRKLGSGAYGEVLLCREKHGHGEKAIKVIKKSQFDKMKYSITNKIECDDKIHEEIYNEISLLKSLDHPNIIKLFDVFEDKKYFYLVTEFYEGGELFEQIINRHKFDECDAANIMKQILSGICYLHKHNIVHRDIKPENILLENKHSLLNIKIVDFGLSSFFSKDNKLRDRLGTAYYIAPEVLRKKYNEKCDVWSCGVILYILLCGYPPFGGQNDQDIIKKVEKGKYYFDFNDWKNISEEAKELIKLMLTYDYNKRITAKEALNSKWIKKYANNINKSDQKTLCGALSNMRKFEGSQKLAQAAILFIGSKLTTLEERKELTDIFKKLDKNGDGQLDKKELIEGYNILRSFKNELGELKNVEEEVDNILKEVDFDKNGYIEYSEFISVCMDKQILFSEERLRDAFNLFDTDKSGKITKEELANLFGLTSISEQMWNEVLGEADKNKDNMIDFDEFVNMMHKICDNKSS

[6] = target: Plasmodium falciparum protein kinase 6 (PK6, PF3D7_1337100) (UniProt Q8IDW1); assay: PfPK6 kinase inhibitors, biochemical, TCAMS library (AID 1159586); settings: recombinant PfPK6, Kinase-Glo ATP depletion luminescence
Sequence of Plasmodium falciparum protein kinase 6 (PK6, PF3D7_1337100) (Q8IDW1 1-305): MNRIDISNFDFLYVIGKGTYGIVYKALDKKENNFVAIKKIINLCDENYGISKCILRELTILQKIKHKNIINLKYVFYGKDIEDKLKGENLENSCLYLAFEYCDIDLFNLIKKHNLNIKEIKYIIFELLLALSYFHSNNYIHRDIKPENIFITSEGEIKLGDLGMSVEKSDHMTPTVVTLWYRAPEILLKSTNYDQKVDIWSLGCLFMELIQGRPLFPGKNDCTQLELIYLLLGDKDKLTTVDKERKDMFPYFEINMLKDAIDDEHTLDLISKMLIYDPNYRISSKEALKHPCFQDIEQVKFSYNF

[7] = target: Protein kinase 7 (PK7), Plasmodium falciparum 3D7 (PF3D7_0213400) (UniProt Q7YTF7); assay: inhibition of Plasmodium PK7 catalytic activity – biochemical, TCAMS antimalarial set, Kinase-Glo luminescence (AID 1159587); settings: recombinant PfPK7, Kinase-Glo ATP depletion luminescence
Sequence of Protein kinase 7 (PK7), Plasmodium falciparum 3D7 (PF3D7_0213400) (Q7YTF7 1-343): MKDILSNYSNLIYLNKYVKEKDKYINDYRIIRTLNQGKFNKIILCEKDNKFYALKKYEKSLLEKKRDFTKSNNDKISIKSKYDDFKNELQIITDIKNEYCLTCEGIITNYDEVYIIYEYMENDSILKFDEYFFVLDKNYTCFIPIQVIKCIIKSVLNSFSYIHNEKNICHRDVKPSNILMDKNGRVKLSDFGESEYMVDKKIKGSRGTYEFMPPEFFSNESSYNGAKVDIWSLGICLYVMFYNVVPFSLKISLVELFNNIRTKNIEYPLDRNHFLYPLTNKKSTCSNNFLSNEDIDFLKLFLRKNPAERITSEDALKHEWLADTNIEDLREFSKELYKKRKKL

[8] = target: Calcium-dependent protein kinase 4 (Plasmodium falciparum (isolate 3D7)) (UniProt Q8IBS5); assay: PfCDPK4 kinase inhibitors, biochemical, TCAMS library (AID 1159588; cut-off not given, nearly all actives have IC50 up to about 0.91 µM); settings: recombinant PfCDPK4, Kinase-Glo ATP depletion luminescence
Sequence of Calcium-dependent protein kinase 4 (Plasmodium falciparum (isolate 3D7)) (Q8IBS5 whole entry, looked up): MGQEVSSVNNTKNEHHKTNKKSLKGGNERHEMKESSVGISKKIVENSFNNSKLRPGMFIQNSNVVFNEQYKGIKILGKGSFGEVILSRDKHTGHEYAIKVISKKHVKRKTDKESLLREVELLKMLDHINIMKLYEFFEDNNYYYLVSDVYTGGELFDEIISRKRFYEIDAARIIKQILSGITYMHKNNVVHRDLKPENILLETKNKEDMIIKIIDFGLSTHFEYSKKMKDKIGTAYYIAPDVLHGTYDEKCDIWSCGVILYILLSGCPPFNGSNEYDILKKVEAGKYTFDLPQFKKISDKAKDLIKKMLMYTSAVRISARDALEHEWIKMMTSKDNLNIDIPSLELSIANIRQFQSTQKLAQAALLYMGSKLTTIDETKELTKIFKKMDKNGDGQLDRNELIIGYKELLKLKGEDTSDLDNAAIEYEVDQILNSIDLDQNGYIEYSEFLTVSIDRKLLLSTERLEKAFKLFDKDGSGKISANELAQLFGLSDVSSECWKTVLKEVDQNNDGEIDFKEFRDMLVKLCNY

Row | Structure (SMILES) | growth inhibition [1] | inhibition [2] | inhibition [3] [%] | growth inhibition [4] | outcome [5] | outcome [6] | outcome [7] | outcome [8]
1 | FC(F)(F)c1cccc(NC(=S)NN=Cc2ccccn2)c1 | 99% (active) | 29% | -7 | 100% (active) | inactive | inactive | inactive | inactive
2 | O=C(Nc1cccc(CN2CCCN(Cc3ccccc3)CC2)c1)c1cc2ccccc2s1 | 28% | 41% | 1 | 87% (active) | inactive | inactive | inactive | inactive
3 | Cn1ccnc1-c1nc2ccccn2c1NCC(=O)Nc1ccccc1N1CCCCC1 | 57% (active) | 16% | -7 | 85% (active) | inactive | inactive | inactive | inactive
4 | Cc1c(C)c2c(c(C)c1O)CCC(C)(CCC(=O)O)O2 (stereo not given) | -4% | 8% | 0 | 96% (active) | inactive | inactive | inactive | inactive
5 | Cc1c2ccncc2c(C)c2c1[nH]c1cc(Cc3ccccc3)c(O)cc12 | 99% (active) | 99% (active) | -4 | 100% (active) | inactive | inactive | inactive | inactive
6 | CC(C)c1ccc(C(NC(=O)C2CCCCC2)c2ccc3cccnc3c2O)cc1 (stereo not given) | 70% (active) | 46% | -8 | 89% (active) | inactive | inactive | inactive | inactive
7 | FC(F)(F)c1ccc2nc(-c3cccc(-c4ccc(CNCc5cnn(-c6ccccc6)n5)cc4)c3)[nH]c2c1 | 67% (active) | 14% | -4 | 101% (active) | inactive | inactive | inactive | inactive
8 | COC(=O)c1c(C#N)c(OC)cc(O)c1CSC[C@H](Nc1nc(-c2ccc([N+](=O)[O-])cc2)cs1)C(=O)NCCN1CCCCC1 | 88% (active) | 5% | -2 | 85% (active) | inactive | inactive | inactive | inactive
9 | COc1ccc(N2CCN(CCCCNC(=O)c3ccc(NC(=O)c4ccc(Cl)cc4)cc3)CC2)c(C)c1 | 51% (active) | 42% | 0 | 100% (active) | inactive | inactive | inactive | inactive
10 | COc1cccc(C=CC(=O)N(CCN)Cc2ccccc2)c1 | -4% | -14% | -3 | 99% (active) | inactive | inactive | inactive | inactive
11 | Cc1c(F)cc(C(=O)NC2CC2)cc1-c1ccc2c(cnn2S(=O)(=O)c2cccs2)c1 | 68% (active) | 32% | -4 | 92% (active) | inactive | inactive | inactive | inactive
12 | COc1ccc(Br)cc1/C=C/C(=O)Nc1ccc(C2CCN(C)CC2)cc1 | 61% (active) | 11% | -3 | 101% (active) | inactive | inactive | inactive | inactive
13 | Cc1ccc(C)c2sc(N3CCN(C(=O)c4ccc([N+](=O)[O-])o4)CC3)nc12 | 89% (active) | -2% | 2 | 96% (active) | inactive | inactive | inactive | inactive
14 | COc1ccc2nccc([C@@H](O)CN3CCC(NC(=O)c4ccc(C5(C(F)(F)F)N=N5)cc4)CC3)c2c1 | 41% | 8% | -8 | 97% (active) | inactive | inactive | inactive | inactive
15 | O=C(/C=C/c1ccc(Cl)c(Cl)c1)NCCCCCCN1CCCN(C(=O)Nc2cccc(C(F)(F)F)c2)CC1 | 0% | 25% | -3 | 95% (active) | inactive | inactive | inactive | inactive
16 | CCC(CC)n1cc2c(ccc3nc(N)nc(N)c32)n1 | -2% | 61% (active) | 4 | 91% (active) | inactive | inactive | inactive | inactive
17 | CC1CCN(Cc2cccc(C(=O)NCc3ccc(F)c(-c4cccc(CN5CCN[C@@H](C)C5)c4)c3)c2)CC1 | 64% (active) | 26% | 2 | 91% (active) | inactive | inactive | inactive | inactive
18 | CC(CCNc1c2ccccc2nc2ccccc12)N1CCN(C)CC1 (stereo not given) | -2% | 25% | 5 | 101% (active) | inactive | inactive | inactive | inactive
19 | O=C(NC1CCC(N2CCC(c3ccccc3C(F)(F)F)CC2)CC1)c1cc2ccccc2[nH]1 (stereo not given) | 98% (active) | 80% (active) | -5 | 100% (active) | inactive | inactive | inactive | inactive
20 | O=C(NC1CCN(Cc2ccccc2O)C1)c1ccc(Cl)c(Cl)c1 (stereo not given) | 62% (active) | -9% | -1 | 92% (active) | inactive | inactive | inactive | inactive
